Results reported in PubChem BioAssay AID1210 (NMMLSC, 2008).
The source made the active and inactive calls.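 The calls were made as follows: active = blocks over 70% of labeled estradiol binding at 10 µM, or over a set limit at 100 nM; inactive = the rest.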

Target: Estrogen receptor beta (Homo sapiens) (UniProt Q92731)
Test: displacement of fluorescent estrogen from ERbeta – cell-based, Cos7 ERbeta-GFP, flow cytometry, primary screen (AID 1210);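 also: 0% = DMSO vehicle wells and 100% = complete loss of labeled estradiol signal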
Settings: fluorescent estrogen binding, stronger effect = higher value
[1] = ligand binding inhibition, at 0.1 µM

Estrogen receptor beta (Homo sapiens), sequence (Q92731 whole entry, looked up): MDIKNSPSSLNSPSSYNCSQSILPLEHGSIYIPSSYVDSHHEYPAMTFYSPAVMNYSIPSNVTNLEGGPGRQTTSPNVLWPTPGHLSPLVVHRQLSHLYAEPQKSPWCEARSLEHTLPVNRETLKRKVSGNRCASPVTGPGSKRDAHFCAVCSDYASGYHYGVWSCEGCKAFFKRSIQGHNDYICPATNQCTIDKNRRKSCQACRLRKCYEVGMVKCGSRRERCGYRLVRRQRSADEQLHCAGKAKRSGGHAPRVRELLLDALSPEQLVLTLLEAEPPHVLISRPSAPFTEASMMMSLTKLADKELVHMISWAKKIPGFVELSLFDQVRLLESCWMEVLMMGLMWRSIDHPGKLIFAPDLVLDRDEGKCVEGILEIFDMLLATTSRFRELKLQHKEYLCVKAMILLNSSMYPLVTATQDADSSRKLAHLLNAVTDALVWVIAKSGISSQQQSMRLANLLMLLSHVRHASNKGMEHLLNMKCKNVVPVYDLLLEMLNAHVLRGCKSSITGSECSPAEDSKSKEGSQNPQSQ

Compound	inhibition (at 10 µM)	inhibition [1]
COc1ccc(-c2nnc(SCC(=O)c3cc(C)n(Cc4cccs4)c3C)o2)cc1	27% (inactive)	1%
CN1C(=O)CC(C(=O)O)SC1=Nc1cc(Cl)c(O)c(Cl)c1 (centres undefined)	48% (inactive)	14%
COc1ccc(-c2nc3ccc([N+](=O)[O-])cc3o2)cc1	36% (inactive)	12%
N=C1C(c2nc3ccccc3[nH]2)=C(O)CN1c1ccc(CC(=O)O)cc1	26% (inactive)	21%
CCCc1nnc2n1N=C(c1ccc(-c3cc(Cl)ccc3Cl)o1)CS2	43% (inactive)	48%
CC1(C)CCCN(C(=O)c2coc(=O)c(Br)c2)C1	49% (inactive)	18%
CCC(=O)Nc1ccc(C(=O)Cn2nc(C(=O)O)c3ccccc3c2=O)cc1	64% (inactive)	1%
Oc1ccc(N=Cc2ccc(O)c(O)c2)cc1	34% (inactive)	20%
CC(C)C1Nc2ccc(S(N)(=O)=O)cc2C2C=CCC21 (centres undefined)	57% (inactive)	20%
CCN(CC)c1ccc(-c2nn3c(-c4ccccc4OC)nnc3s2)cc1	32% (inactive)	24%
COC(=O)c1ccc(CC(=O)c2ccc(O)cc2O)o1	44% (inactive)	20%
Cc1cc(C(=O)O)ccc1-n1c(C)ccc1C	69% (inactive)	49%
c1ccc(Cc2nnc3sc(-c4ccco4)nn23)cc1	18% (inactive)	60%
CCOC(=O)Cc1cc(=O)n2[nH]c(-c3ccc(C)cc3)cc2n1	19% (inactive)	15%
CCC(Sc1ncnc2sc(C)c(C)c12)C(=O)OC (centres undefined)	27% (inactive)	41%
COc1ccc(C2Nc3ccccc3C(=O)N2c2ccc(C)cc2)cc1Cn1cc([N+](=O)[O-])cn1 (centres undefined)	20% (inactive)	2%
Nc1ccc(-c2nc3ccc(C(=O)O)cc3s2)cc1	65% (inactive)	10%
CC(Oc1ccc(Cl)cc1Cl)C(=O)Nc1ccc2oc(-c3ccncc3)nc2c1 (centres undefined)	50% (inactive)	27%
Cc1ccnc(NS(=O)(=O)c2ccc(NC(=O)Cc3cccs3)cc2)n1	38% (inactive)	47%

Compound	inhibition (at 10 µM)	inhibition [1]
c1ccc(-c2nnc3sc(Cc4cccs4)nn23)cc1	18% (inactive)	20%
Cc1cc(-c2nn3c(-c4ccccc4)nnc3s2)c2ccccc2n1	71% (active)	45%
Cc1cc(C)c(S(=O)(=O)/N=C2\C=CC(=O)C(Cl)=C2)c(C)c1	0% (inactive)	16%
O=C1Nc2ccccc2SC(c2ccccc2)C1O (centres undefined)	56% (inactive)	26%
COc1ccc(NC(=O)CSc2nc3ccccc3c3nc4ccccc4n23)cc1	38% (inactive)	44%
Cc1ccc(-c2cc(C(=O)NCc3ccco3)c3ccccc3n2)o1	36% (inactive)	47%
c1coc(-c2nn3c(-c4ccco4)nnc3s2)c1	37% (inactive)	28%
COc1cc(OC)cc(C(=O)NC2CCN(C(=O)N3c4ccccc4Sc4ccccc43)CC2)c1	21% (inactive)	16%
O=C(Nc1ccc2nn(-c3ccccc3)nc2c1)c1ccc2c(c1)OCO2	27% (inactive)	14%
O=C(O)c1ccc2c(c1)C1C=CCC1C(c1cc3c(cc1Br)OCO3)N2 (centres undefined)	38% (inactive)	6%
Cc1ccc(NC(=O)CSc2nc3ccccc3c3nc4ccccc4n23)cc1	59% (inactive)	7%
O=C(Cn1c(=O)n(Cc2ccco2)c(=O)c2c3c(sc21)CCCCC3)Nc1ccccc1	37% (inactive)	39%
CC1CCN(S(=O)(=O)c2ccc(NC(=O)Cc3cccs3)cc2)CC1	36% (inactive)	33%
CC(C)c1ccc2c(c1)[C@H]1OCC[C@H]1[C@@H](c1cccs1)N2	0% (inactive)	36%
CC1CC(C(F)(F)C(F)(F)F)n2nc(C(=O)O)cc2N1 (centres undefined)	58% (inactive)	27%
COc1ccccc1N1CCN(C(=O)c2cc3c(s2)CCC3)CC1	22% (inactive)	4%
CCc1ccc2[nH]c(=O)c(C3C(C#N)=C(N)Oc4c3ccc3cccnc43)cc2c1 (centres undefined)	23% (inactive)	36%
Cc1ccccc1OCC1Cc2c(nc(N)c(C#N)c2N)O1 (centres undefined)	25% (inactive)	11%
